Test results reported in PubChem BioAssay (NCATS).
Values without a mark were called inactive. Active and inactive are the calls of the source. The call rests on the fitted dose curve; in most records, active means well fitted inhibition curve with a large enough effect; inconclusive means small, poorly fitted or top-dose-only effect; inactive means no such curve, though single readings can be large or run the other way.

Assay: qHTS assay for measurement of the activity of small molecule inhibitors on Zika virus induced Caspase-3 activity in human astrocytoma cells (AID 1224859)
Conditions: SNB-19 ZIKV-induced caspase-3/7, luminescence, 6 h; series mostly up to 45.7 µM; activity change, negative = inhibition: at the top concentration
Source text: National Center for Advancing Translational Sciences [NCATS]
Johns Hopkins University School of Medicine
Increase in the Caspase-3 activity indicates an activation of apoptosis cell death pathway caused by Zika virus infection in certain types of neuronal cells including human neural progenitor cells (hNPCs), astrocytes, and astrocytoma cell line (SNB-19). This cell-based caspase-3 activity assay measures the increased caspase-3 activity in the astrocytoma cell line (SNB-19) after a 6-hour Zika virus infection with a luminescence readout. A decrease in the luminescence signal in this assay by small molecule treatment indicates an inhibitory effect of that small molecule on the Zika virus induced caspase-3 activity that may correlate with its effect on reduction of Zika virus caused cell death.
The medium for SNB-19 cells is composed of RPMI 1640 (ATCC, Cat.# 30-2001), 10% fetal bovine serum (FBS) (GE healthcare Life Sciences, Cat.# SH30071.03), and 1% Pen/Strep (Gibco, Cat.# 15140-122). A Caspase-Glo 3/7 assay kit (catalog number G8092; Promega, Madison, WI) was used to detect caspase-3 activity induced by Zika virus infection in human cells. The reagent mixture was reconstituted as described in the protocol from the manufacturer. Polystyrene tissue culture treated and PDL coated white plates were obtained from Greiner Bio-One (Monroe, NC). Cells were seeded in 384- or 1536-well assay plates and cultured at 37 C with 5% CO2 for 16 to 20 hours. The typical cell seeding density in the 1536-well plate assay is 250 cells/well in 3ul medium for SNB-19 cells in tissue culture treated plates. Compounds were added to cells and incubated for one hour before addition of ZIKV solution to cells (2 FFU/cell). After incubation at 37 C with 5% CO2 for 6 hours, the reagent mixture of Caspase-Glo 3/7 assay kit was added to each well, followed by incubation at room temperature for 30 minutes. The luminescence intensity of the assay plates was measured using a ViewLux plate reader (PerkinElmer). Data were normalized by using the cell-containing wells without ZIKV as a negative control (0% induction of caspase 3/7 activity) and wells containing ZIKV infected cells (Caspase-3 activity induced) as a positive control (100% induction of caspase 3 activity). The percentage inhibitions of the increased Caspase-3 activity by small molecule inhibitors were then calculated.

| SMILES | activity change, negative = inhibition | Potency |
| --- | --- | --- |
| NC1=NC(=O)N2CC12 (stereo not given) | 43.2% | – |
| CC(C)(C)NC[C@H](O)c1ccc(O)cc1Cl | 5.26% | – |
| CCCCCCCCc1ccc(O)cc1 | 6.26% [at 92.8 µM] | – |
| COC(=O)c1cncn1C(C)c1ccccc1 (stereo not given) | 6.58% | – |
| O=C(O)[C@@H]1CCN1 | -16.5% | – |
| NC(CCP(=O)(O)O)C(=O)O (stereo not given) | -0.365% | – |
| O=[N+]([O-])c1cc([N+](=O)[O-])c2ccccc2c1 | 6.18% [at 92.8 µM] | – |
| NC(CP(=O)(O)O)C(=O)O (stereo not given) | -13.5% | – |
| CCOC(=O)Nc1ccc(NCc2ccc(F)cc2)cc1N | -2.1% | – |
| CC(=Cc1csc(C)n1)[C@@H]1C[C@H]2O[C@]2(C)CCC[C@H](C)[C@@H](O)[C@@H](C)C(=O)C(C)(C)[C@@H](O)CC(=O)O1 | -18% | – |
| CC1(N2CCC(n3c([C@@H]4CCCNC4)nc4ccccc43)CC2)CCCCCCC1 | 1.04% | – |
| C=CCC1=C(C)C(OC(=O)C2C(C=C(C)C)C2(C)C)CC1=O (stereo not given) | 19.1% [at 92.8 µM] | – |
| Cc1c(C(=O)Nc2cccc(C(F)(F)F)c2)cc(-c2ccccc2)n1CCCN1CCOCC1 | 12.7% | – |
| CC[C@@]1(O)C(=O)OCc2c1cc1n(c2=O)Cc2cc3ccccc3nc2-1 | – | inactive |
| C#C[C@]1(O)C=C[C@@H]2[C@@H]3CCC4=CC(=O)CC[C@@H]4[C@H]3CC[C@@]21CC | 6.88% | – |
| C=CCN1CC[C@]23CCCCC2[C@H]1Cc1ccc(O)cc13 (stereo not given in full) | 0.576% | – |
| Cc1cc(O)ccc1Cl | -0.0476% | – |
| O=C(O)COc1ccccc1 | 11.6% | – |
| CN[C@@H]1Cc2cccc3[nH]c(=O)n(c23)C1 | -20.8% | – |
| COC1=C[C@@H]2[C@@H]3Cc4ccc(OC)c(O)c4[C@]2(CCN3C)CC1=O | 15.1% | – |

| SMILES | activity change, negative = inhibition | Potency |
| --- | --- | --- |
| CC(=O)OCC1=C(C(=O)O)N2C(=O)[C@@H](N)[C@@H]2SC1 | 2.72% | – |
| Fc1cc(Br)ccc1CBr | 17.7% | – |
| CCOC(=O)c1cncn1[C@H](C)c1ccccc1 | 8.91% | – |
| O=C(Nc1ccncc1)C(=O)c1cn(Cc2ccc(Cl)cc2)c2ccccc12 | 39.1% | – |
| C[C@]12CC[C@H](O)CC1=CC[C@H]1[C@H]3CCC(=O)[C@@]3(C)CC[C@@H]12 | -6.83% | – |
| C[C@@H]1O[C@@H](O[C@@H]2C=C3CC[C@@H]4[C@@H](CC[C@]5(C)[C@H](c6ccc(=O)oc6)CC[C@@]45O)[C@@]3(C)CC2)[C@H](O)[C@H](O)[C@H]1O | 9.36% | – |
| CN1CCN(c2ccc([N+](=O)[O-])c3no[n+]([O-])c23)CC1 | 12.9% | – |
| CCC(=O)O[C@@H]1C=C2CCC3C(CCC4(C)C3CC[C@@H]4OC(=O)CC)C2CC1 (stereo not given in full) | -4.43% | – |
| CCOP(=O)(NC(C)C)Oc1ccc(SC)c(C)c1 (stereo not given) | -6.81% [at 92.8 µM] | – |
| CSCC[C@@H](NC(=O)[C@@H](Cc1ccccc1)NC(=O)CNC(=O)CNC(=O)[C@@H](N)Cc1ccc(O)cc1)C(=O)O | 388% | – |
| CC(C)Oc1cccc(NC(=O)c2ccccc2C(F)(F)F)c1 | -4.33% [at 92.8 µM] | – |
| CC[N+]1(CCOC(=O)C(O)(c2ccccc2)c2ccccc2)CCCCC1 | -1.6% | – |
| Oc1ccc2c3c1O[C@H]1[C@@H](O)C=C[C@H]4[C@@H](C2)NCC[C@@]341 | 1.18% [at 92.8 µM] | – |
| CCO/N=C(\CC)C1=C(O)CC(c2c(C)cc(C)cc2C)CC1=O (stereo not given) | 10.6% [at 92.8 µM] | – |
| Nc1c(Cl)c(Cl)c(Cl)c(Cl)c1Cl | 6.34% [at 92.8 µM] | – |
| O=c1[nH]c2ccccc2n1C1CCN(Cc2ccc(-c3[nH]c4cc5ncnc5cc4nc3-c3ccccc3)cc2)CC1 | 21.6% | – |
| CC(C)N(CCNC(=O)CN1CCCC1=O)C(C)C | 13.7% | – |
| c1ccc2sc(C3(N4CCCCC4)CCCCC3)cc2c1 | 3.75% | – |
| O=[N+]([O-])c1ncc[nH]1 | -11.2% | – |
| CO/C=C(/C(=O)OC)c1ccccc1Oc1cc(Oc2ccccc2C#N)ncn1 | -7.69% [at 92.8 µM] | – |
